Measurements reported in PubChem BioAssay.
Calls of active or inactive are those of the source.

Legend:
[1] = anti-His antibody binders, primary screen, artefact control for SMM control protein annotation, biochemical, small-molecule microarray, 635 nm fluorescence (AID 1128); conditions: anti-His Alexa647 antibody binding, higher = more signal;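 note: score merges feature fluorescence with signal-to-noise for each printed compound spot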
[2] = system: Human papillomavirus type 1a E7 protein (residues 1-88); assay: HPV1a E7 small-molecule binders, primary screen, biochemical, small-molecule microarray, residues 1-88, 635 nm (AID 1129); conditions: small-molecule microarray binding, fluorescence 635 nm; higher = more signal
[3] = target: Focal adhesion kinase 1 (Homo sapiens) (UniProt Q05397); assay: small-molecule microarray binders of FAK, primary screen, biochemical, 635/667 nm fluorescence, BSA, DTT (AID 1130); conditions: PTK2 binding, 635 nm fluorescence, higher = more signal;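 note: composite of spot emission at 667 nm and signal to noise over triplicate slides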
Sequence of Focal adhesion kinase 1 (Homo sapiens) (Q05397 whole entry, looked up): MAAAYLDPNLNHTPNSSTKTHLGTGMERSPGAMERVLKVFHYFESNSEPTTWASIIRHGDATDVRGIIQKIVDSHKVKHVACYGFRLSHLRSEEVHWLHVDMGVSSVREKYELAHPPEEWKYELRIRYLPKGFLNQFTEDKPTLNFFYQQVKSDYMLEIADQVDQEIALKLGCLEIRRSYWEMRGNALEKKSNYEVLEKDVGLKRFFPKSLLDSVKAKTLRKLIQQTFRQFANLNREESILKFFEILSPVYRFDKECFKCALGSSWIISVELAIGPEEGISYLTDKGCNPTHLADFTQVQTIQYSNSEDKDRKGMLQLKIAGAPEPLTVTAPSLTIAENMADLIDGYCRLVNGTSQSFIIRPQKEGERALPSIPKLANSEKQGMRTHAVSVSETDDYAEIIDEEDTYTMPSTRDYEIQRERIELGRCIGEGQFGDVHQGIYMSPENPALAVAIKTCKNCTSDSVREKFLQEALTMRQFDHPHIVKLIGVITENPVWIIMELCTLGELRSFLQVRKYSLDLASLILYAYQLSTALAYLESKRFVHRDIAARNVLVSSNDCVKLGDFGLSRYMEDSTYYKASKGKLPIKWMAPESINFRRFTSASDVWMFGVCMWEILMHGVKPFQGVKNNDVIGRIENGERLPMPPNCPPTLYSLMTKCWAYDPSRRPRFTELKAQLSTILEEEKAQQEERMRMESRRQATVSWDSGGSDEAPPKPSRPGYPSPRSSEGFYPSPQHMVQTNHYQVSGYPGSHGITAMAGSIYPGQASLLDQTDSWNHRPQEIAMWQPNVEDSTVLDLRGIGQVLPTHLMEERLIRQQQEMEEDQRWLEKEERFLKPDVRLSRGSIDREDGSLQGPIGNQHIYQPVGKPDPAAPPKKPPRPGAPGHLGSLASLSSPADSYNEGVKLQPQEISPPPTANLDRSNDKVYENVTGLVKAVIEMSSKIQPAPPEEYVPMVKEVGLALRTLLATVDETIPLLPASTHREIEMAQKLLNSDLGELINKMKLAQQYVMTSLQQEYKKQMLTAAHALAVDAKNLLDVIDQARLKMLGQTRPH

[4] = system: Fibrinogen (Alexa647-labelled); assay: fibrinogen binders on compound microarrays, profiling panel, artefact control for SMM control-protein annotation, biochemical, small-molecule microarray, 635/667 nm fluorescence (AID 1131); conditions: fibrinogen-A647 binding fluorescence, higher = more signal;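 note: z-score merges 667 nm fluorescence with per-spot signal-to-noise over triplicate slides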
[5] = target: Follistatin (Homo sapiens) (UniProt P19883); assay: follistatin binders on small-molecule microarrays, primary screen, biochemical, small-molecule microarray, 635/667 nm fluorescence (AID 1132); conditions: FST binding, 635 nm fluorescence, higher = more signal
Sequence of Follistatin (Homo sapiens) (P19883 whole entry, looked up): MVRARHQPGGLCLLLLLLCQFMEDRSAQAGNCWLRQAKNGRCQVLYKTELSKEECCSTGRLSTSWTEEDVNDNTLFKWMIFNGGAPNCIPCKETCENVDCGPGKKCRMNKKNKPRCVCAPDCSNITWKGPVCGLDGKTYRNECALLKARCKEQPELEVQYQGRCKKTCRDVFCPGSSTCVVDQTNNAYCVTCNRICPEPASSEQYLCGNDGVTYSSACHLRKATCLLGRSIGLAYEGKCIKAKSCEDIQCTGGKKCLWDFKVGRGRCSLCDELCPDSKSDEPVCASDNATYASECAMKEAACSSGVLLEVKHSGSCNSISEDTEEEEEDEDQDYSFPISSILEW

[6] = target: Fibroblast growth factor 2 (Homo sapiens) (UniProt P09038); assay: FGF2 binders on small-molecule microarrays, primary screen, biochemical, small-molecule microarray, 635/667 nm fluorescence (AID 1133); conditions: small-molecule microarray binding, FGF2, fluorescence 635/667; higher = more signal
Sequence of Fibroblast growth factor 2 (Homo sapiens) (P09038 whole entry, looked up): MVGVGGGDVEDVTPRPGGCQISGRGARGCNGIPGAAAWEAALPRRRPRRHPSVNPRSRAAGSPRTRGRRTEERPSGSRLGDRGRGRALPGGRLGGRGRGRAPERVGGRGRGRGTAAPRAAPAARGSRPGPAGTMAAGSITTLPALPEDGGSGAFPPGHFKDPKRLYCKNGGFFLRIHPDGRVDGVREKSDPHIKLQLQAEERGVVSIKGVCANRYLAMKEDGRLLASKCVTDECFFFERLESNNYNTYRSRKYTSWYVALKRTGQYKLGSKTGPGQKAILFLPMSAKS

[7] = mitochondrial membrane potential change in A549 cells, profiling panel, cell-based, JC-1 fluorescence, basal, 24 h, 100 nL (AID 1138); conditions: higher = more signal;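 note: A549 lung adenocarcinoma cells under basal conditions with no added stimulus; test concentration not given here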
[8] = system: Lefty1; assay: Lefty1 binders on small-molecule microarrays, primary screen, biochemical, small-molecule microarray, 635/667 nm fluorescence (AID 1139); conditions: small-molecule microarray binding, fluorescence 635/667; higher = more signal
[9] = system: wheat germ agglutinin (Triticum aestivum), Alexa647-labelled; assay: wheat germ agglutinin binders on compound microarrays, profiling panel, artefact control for SMM control-protein annotation, biochemical, small-molecule microarray, 635/667 nm fluorescence (AID 1140); conditions: WGA-A647 binding, 635 nm fluorescence, higher = more signal;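 note: score merges 667 nm feature emission with signal to noise over triplicate slides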
[10] = target: Luciferin 4-monooxygenase (Photinus pyralis) (UniProt P08659); assay: firefly luciferase enzyme inhibitors, primary screen, biochemical, luminescence, purified enzyme, 2006 set (AID 1141); conditions: SteadyGlo luminescence, 30 min, higher = more signal, called active from +8 up or from −8 down;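 note: cell-free assay with purified firefly luciferase at 100 ng per well in PBS; test concentration not given here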
Sequence of Luciferin 4-monooxygenase (Photinus pyralis) (P08659 whole entry, looked up): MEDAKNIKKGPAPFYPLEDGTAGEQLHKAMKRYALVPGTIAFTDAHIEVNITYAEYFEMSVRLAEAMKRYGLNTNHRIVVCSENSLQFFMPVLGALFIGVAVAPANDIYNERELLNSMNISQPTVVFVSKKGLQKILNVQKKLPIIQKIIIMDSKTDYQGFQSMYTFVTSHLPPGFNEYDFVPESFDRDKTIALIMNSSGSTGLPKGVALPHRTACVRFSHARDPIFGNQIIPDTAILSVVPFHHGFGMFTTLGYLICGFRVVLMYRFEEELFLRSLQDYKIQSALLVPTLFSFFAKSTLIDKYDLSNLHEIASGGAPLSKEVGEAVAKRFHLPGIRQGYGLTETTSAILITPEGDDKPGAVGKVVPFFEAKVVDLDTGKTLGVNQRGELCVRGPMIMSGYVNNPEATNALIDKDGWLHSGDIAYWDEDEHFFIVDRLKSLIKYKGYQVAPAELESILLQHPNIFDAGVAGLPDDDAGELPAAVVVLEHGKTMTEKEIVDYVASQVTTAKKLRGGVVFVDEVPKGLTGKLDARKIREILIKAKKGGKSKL

Structure (SMILES)	composite z-score [1]	composite z-score [2]	composite z-score [3]	composite z-score [4]	composite z-score [5]	composite z-score [6]	z-score [7]	composite z-score [8]	composite z-score [9]	z-score [10]
C#CCN(CC1=CCCCC1)[C@H](c1ccccc1Br)[C@@H](O)Cc1ccccc1	0.646	-0.0173	1.98	-0.671	-0.688	-1.05	-1.27	-0.955	0.665	-0.688 (inactive)
COCCOC(=O)N1C(=O)[C@@]2(c3cc(C#Cc4ccc(OC)cc4)ccc31)[C@H](c1ccc(O)cc1)N1[C@H](c3ccccc3)[C@H](c3ccccc3)OC(=O)[C@H]1[C@@H]2C(=O)NC[C@H](O)c1ccccc1	0.522	1.22	-0.0575	0.994	1.3	1.4	-1.51	1.33	0.623	1.05 (inactive)
NCCCCCNC(=O)[C@@H]1C[C@@H]2C(=O)N[C@@H](Cc3ccccc3)C(=O)N2[C@@H]1c1cccc(OCCO)c1	1.63	-0.074	0.123	0.968	0.574	0.635	-0.505	0.325	1.12	-0.435 (inactive)
COc1cc(CO)cc(I)c1O[C@H]1C=C(C(=O)NCCO)C[C@@H](N(CCN2CCOCC2)C(=O)C2CCOC2)[C@@H]1O (stereo not given in full)	-0.504	-0.233	-0.508	0.651	0.581	0.675	1.86	0.792	-0.201	-1.13 (inactive)
[N-]=[N+]=NCc1ccccc1C[C@@]1(C(=O)NCC(O)CO)N=C(c2ccc(OCCCO)cc2)O[C@@H]1c1ccccc1N=[N+]=[N-] (stereo not given in full)	2.41	1.22	1.22	0.962	1.38	1.58	-0.043	-0.709	1.15	-3.13 (inactive)
CCCC[C@@H]1C[C@H]1[C@@H](NC(=O)c1ccco1)c1ccc(C(=O)OC)cc1	-0.499	0.149	0.214	0.0507	-0.943	-1.42	-0.814	-0.431	0.586	1.94 (inactive)
Cc1ccc(S[C@]2(C(=O)NCC(C)C)CC(=O)N(Cc3cc(C(F)(F)F)cc(C(F)(F)F)c3)[C@@H]2c2ccc(CO)cc2I)cc1	-0.316	-1.08	-0.55	-0.819	-1.59	-1.1	-0.553	-2.21	-0.192	0.328 (inactive)
C=CCC(OC(C)=O)[C@@H]1[C@@H](N(Cc2ccc(-c3cccc(C(F)(F)F)c3)o2)C(=O)Cc2ccc(F)cc2)c2cc(OCCCO)ccc2N1C(=O)Cc1ccc(OC)cc1 (stereo not given in full)	-0.775	-2.07	-0.572	-0.0256	0.346	-0.308	0.812	-0.0727	0.114	0.175 (inactive)
COCCOC(=O)N1C(=O)[C@@]2(c3cc(C#CCCO)ccc31)[C@H](C(=O)N1CCN(c3ncccn3)CC1)[C@H]1C(=O)O[C@H](c3ccccc3)[C@H](c3ccccc3)N1[C@@H]2c1ccccc1OCCO	0.475	1.23	0.868	0.972	1.35	0.821	-0.778	0.828	1.04	1.23 (inactive)
COc1ccc([Si](C)(C)[C@H]2[C@H](CCO)O[C@@]3(C(=O)N(Cc4ccc(N5C(=O)COc6ccccc65)cc4)c4ccccc43)[C@@H]2C)cc1	1.04	0.0091	-0.187	0.27	-0.566	-0.684	0.272	-0.072	0.484	0.0706 (inactive)
COC(=O)[C@@]1(Cc2ccc(F)cc2)[C@H]2c3cc(C(=O)N(C)C)n(CC4CC4)c3C[C@H]2CN1C(=O)c1ccccc1	1.54	1.21	-0.0938	0.94	0.581	-0.272	0.524	-0.12	1.08	0.184 (inactive)
[N-]=[N+]=Nc1ccccc1C[C@]1(C(N)=O)N=C(c2ccc(OCCCO)cc2)O[C@H]1c1ccccc1	2.45	1.2	-0.155	1.01	0.371	-0.768	0.518	-0.364	1.23	-1.53 (inactive)
CC(C)(C)OC(=O)CC[C@]12N=C(c3ccc(OCCCO)cc3)O[C@H]1c1ccccc1N(CCS(=O)(=O)c1ccccc1)C2=O	1.99	1.24	0.895	0.957	1.17	0.596	0.95	0.5	1.08	-8.32 (active)
C#CCN(Cc1ccccc1Br)C(/C=C/c1ccccc1)CO (stereo not given)	0.448	-0.265	-0.102	-0.171	-0.523	0.774	-1.01	0.0437	-0.618	0.0615 (inactive)
CN(C)CCCCCCNC(=O)[C@@H]1C[C@@H]2C(=O)N[C@@H](CCCCN)C(=O)N2[C@@H]1c1cccc(OCCO)c1	3.24	1.31	2.31	1.01	1.45	1.59	1.08	1.66	1.62	-1.61 (inactive)
CC(C)c1ccc(NN2C(C(O)C(c3ccccc3)c3ccccc3)C=CC3C(=O)N(c4ccccc4)C(=O)C32)cc1 (stereo not given)	0.49	1.2	0.496	0.975	1.13	0.388	-1.24	0.343	0.919	-0.78 (inactive)
